# Measurements published in PubChem BioAssay AID1211 (NMMLSC, 2008).
# Activity calls are given as the source filed them. How the calls were made is not given here.
# Molecular target: Estrogen receptor (Homo sapiens) (UniProt P03372)
# Test: displacement of fluorescent estrogen from ERalpha – cell-based, Cos7 ERalpha-GFP, flow cytometry, primary screen (AID 1211);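 further: 0% = DMSO vehicle wells and 100% = no E2-Alexa633 signal left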
# Conditions: fluorescent ligand competition, stronger effect = higher value
# Estrogen receptor (Homo sapiens), sequence (P03372 whole entry, looked up): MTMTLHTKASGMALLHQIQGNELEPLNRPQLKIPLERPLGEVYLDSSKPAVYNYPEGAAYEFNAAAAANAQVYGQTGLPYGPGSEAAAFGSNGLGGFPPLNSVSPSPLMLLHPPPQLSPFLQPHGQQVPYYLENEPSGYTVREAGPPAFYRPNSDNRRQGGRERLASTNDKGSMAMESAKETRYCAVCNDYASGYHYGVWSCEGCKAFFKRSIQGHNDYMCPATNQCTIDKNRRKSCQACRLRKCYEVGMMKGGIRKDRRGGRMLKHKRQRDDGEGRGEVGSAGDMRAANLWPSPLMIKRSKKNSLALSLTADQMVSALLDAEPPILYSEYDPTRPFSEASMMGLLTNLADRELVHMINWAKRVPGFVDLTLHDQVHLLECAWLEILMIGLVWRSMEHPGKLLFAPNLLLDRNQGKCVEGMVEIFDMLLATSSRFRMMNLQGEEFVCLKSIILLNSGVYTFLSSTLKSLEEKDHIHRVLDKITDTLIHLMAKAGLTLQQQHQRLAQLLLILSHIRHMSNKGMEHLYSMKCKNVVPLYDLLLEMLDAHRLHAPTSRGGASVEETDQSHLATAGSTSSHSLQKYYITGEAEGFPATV
Compound,inhibition of ligand binding (at 10 µM),"inhibition of ligand binding (binding inhibition, at 0.1 µM) [%]"
C1=C(N2CCOCC2)/C(=C/c2nc3ccccc3[nH]2)CC1,50% (inactive),41
O=C1C=CC(O)(c2cc(=O)c3c(O)cc(O)cc3o2)C=C1,38% (inactive),42
O=C(Cc1cccs1)Nc1ccccn1,0% (inactive),16
COc1ccc(-c2cn3c(C)c(C(=O)Nc4ccncc4)sc3n2)cc1,28% (inactive),3
O=C(c1cc2sccc2n1Cc1ccccc1)N1CCc2ccccc21,45% (inactive),20
COc1ccc(C2CC(c3cccs3)=NN2c2ccc(C=O)cc2)cc1 (centres undefined),58% (inactive),38
COc1ccc(OC)c(NC(=O)c2cc(-c3ccc(C)cc3O)n[nH]2)c1,40% (inactive),5
CN(C)CC(=O)N1c2ccccc2CCc2ccc(NC(=O)c3ccc(N)cc3)cc21,44% (inactive),41
Oc1c(C=Nc2cccc3cccnc23)sc2ccccc12,40% (inactive),21
CCCCN(CCCC)S(=O)(=O)c1ccc(NC(=O)Cc2cccs2)cc1,61% (inactive),46
COc1cc(OC)cc(C(=O)NC2CCN(C(=O)N3c4ccccc4Sc4ccccc43)CC2)c1,6% (inactive),22
CC1(C)CC(=O)c2c(oc3cc(O)c(O)cc23)C1,20% (inactive),54
Nc1ccc(-c2cc(-c3ccc(N)cc3)nc(-c3ccccc3)n2)cc1,51% (inactive),12
Cc1ccc(C(=O)ONc2ccc(N=NC(=O)c3ccccc3O)cc2)cc1,39% (inactive),37
CCOc1ccccc1-n1nnnc1SCC(=O)NC(=O)NCc1ccco1,5% (inactive),5
O=C(Nc1nc(-c2ccc(S(=O)(=O)N3CCOCC3)cc2)cs1)c1ccccc1,48% (inactive),25
Cc1ccccc1Nc1nnc(SCC(=O)NC(=O)NCc2ccco2)s1,63% (inactive),50
CC(=O)c1sc2nc(SCC(=O)N3CCCCC3)[nH]c(=O)c2c1C,33% (inactive),30
Cc1cccc(N2CCN(C(=O)c3cc4c(=O)n(C)c5ccccc5c4n3C)CC2)c1C,55% (inactive),11
CCCCn1c(=O)[nH]c2nc3cc(N)ccc3nc2c1=O,4% (inactive),1
CCC(=O)Oc1ccc(C(CC)C(CC)c2ccc(OC(=O)CC)cc2)cc1 (centres undefined),80% (active),89
COc1cc2c(cc1OC)C(Cc1ccc(O)cc1)N(C)CC2 (centres undefined),0% (inactive),16

Compound,inhibition of ligand binding (at 10 µM),"inhibition of ligand binding (binding inhibition, at 0.1 µM) [%]"
COc1cc(NC(=O)c2cccs2)c(C(=O)OCC(=O)NCc2ccco2)cc1OC,22% (inactive),20
O=S(=O)(Nc1ncnc2sc3c(c12)CCC3)c1ccc2ccccc2c1,28% (inactive),37
Cc1ccc2c(Cl)cc(Cl)c(OCC(=O)NCc3ccco3)c2n1,21% (inactive),18
Cc1cc(C)n2nc(SCc3cc(=O)oc4cc(O)ccc34)nc2n1,49% (inactive),5
O=C(COC(=O)c1cccc(S(=O)(=O)N2CCc3ccccc3C2)c1)NCc1ccco1,35% (inactive),7
COc1ccc2c(c1)c(=O)oc1cc3oc(C)c(C)c3cc12,3% (inactive),16
Cc1cc(N)ccc1N=Nc1c(C)n(C)n(-c2ccccc2)c1=O,44% (inactive),3
CC1(C)CCCN(C(=O)c2coc(=O)c(Br)c2)C1,33% (inactive),25
CN(c1ccccc1C(=O)O)S(=O)(=O)c1ccc2c3c(cccc13)C(=O)N2,40% (inactive),12
CCOc1ccc(N=C2NC(=O)S/C2=C\c2ccc(OC)cc2)cc1,39% (inactive),26
COc1cc(C(Nc2ccccn2)c2ccc3ccc(C)nc3c2O)cc(OC)c1O (centres undefined),54% (inactive),16
CCOc1cccc2cc(-c3nnc(NCc4ccco4)s3)c(=O)oc12,47% (inactive),61
COc1ccc(NC(=O)CSc2nc3ccccc3c3nc4ccccc4n23)cc1,23% (inactive),31
Nc1ccc2nn(-c3cccc4ccccc34)nc2c1,0% (inactive),12
CC1(N2CCOCC2)CC2(O)C(=[N+]1[O-])CCc1nonc12 (centres undefined),34% (inactive),46
COc1nnc(-c2ccc(C(=O)N3C[C@@H]4C[C@H](C3)c3cccc(=O)n3C4)cc2)c2ccccc12,1% (inactive),6
COc1ccc(CNC(=O)c2cc(-c3cccs3)on2)cc1,40% (active),90
O=S(=O)(NCc1csc(-c2cccnc2)n1)c1ccc(Cl)s1,45% (inactive),6
O=c1cc(O)c2sc(Nc3ccc(F)cc3)nc2[nH]1,9% (inactive),48
Nc1c(Cl)cc(Cl)cc1C(=O)OCC(=O)NC1CC1,52% (inactive),13
NC(=O)c1oc2ccccc2c1NC(=O)c1nc2ccccc2s1,43% (inactive),4
Oc1ccc(-c2cn3c(n2)SCC3)cc1O,19% (inactive),28

Compound,inhibition of ligand binding (at 10 µM),"inhibition of ligand binding (binding inhibition, at 0.1 µM) [%]"
O=C(N/N=C/c1cccc(Oc2ccc([N+](=O)[O-])cc2[N+](=O)[O-])c1)c1cncc(Br)c1,21% (inactive),63
Nc1ncnc2c1ncn2C1CCC(CO)C(O)C1 (centres undefined),0% (inactive),10
O=C(COC(=O)c1ccccc1Oc1ccccc1)NCc1ccco1,13% (inactive),53
Cc1ccc(Cn2c(NC(=O)c3ccco3)nc3ccccc32)cc1,29% (inactive),11
COc1cc2c(cc1O)CC[n+]1cc3c(OC)c(OC)ccc3cc1-2,46% (inactive),9
Cc1c(N=Cc2ccc(O)c(Br)c2)cccc1[N+](=O)[O-],0% (inactive),23
N=c1c(C(=O)NCc2ccc(F)cc2)cc2c(=O)n3ccccc3nc2n1Cc1cccnc1,44% (inactive),26
O=S(=O)(NCc1csc(-c2cccnc2)n1)c1cccs1,22% (inactive),5
CCOC(=O)Cc1csc(NC(=O)Cc2cccs2)n1,28% (inactive),12
O=C(Cc1cccs1)Nc1nnc(Cc2ccccc2)s1,33% (inactive),31
CCOC(=O)N1CCN(S(=O)(=O)c2ccc(C(=O)Nc3nc4ccc(F)cc4s3)cc2)CC1,34% (inactive),11
Cc1oc(-c2ccc(Cl)cc2)cc1-c1nn2c(-c3ccoc3C)nnc2s1,68% (active),34
CN(C(=S)Nc1cccnc1)c1ccc(O)cc1,39% (inactive),41
CC1CC(C(F)(F)C(F)(F)F)n2nc(C(=O)O)cc2N1 (centres undefined),9% (inactive),9
Cc1nn(-c2ccccc2)c(Cl)c1/C=N/Nc1ccc(S(=O)(=O)Nc2ccccc2C(=O)O)cc1[N+](=O)[O-],38% (inactive),12
CC(=O)N1c2ccc(Cl)cc2C2C=CCC2C1c1cccc2ccccc12 (centres undefined),0% (inactive),13
Nc1ccc2nc(-c3ccc(Cl)cc3)[nH]c2c1,41% (inactive),30
COc1ccccc1N1CCN(C(=O)c2cc3c(s2)CCC3)CC1,41% (inactive),55
COc1cccc(-n2nnnc2SCC(=O)Nc2ccc(C(C)=O)cc2)c1,38% (inactive),45
COc1ccc(N=Cc2sc(O)c3ccccc23)cc1,37% (inactive),36
CN(CC(=O)NC(=O)NCc1ccco1)Cc1nc2ccccc2c(=O)[nH]1,17% (inactive),64
COc1ccc(NC(=O)C(NC(=O)c2ccc(=O)[nH]c2)c2ccc(C)cc2)cc1 (centres undefined),4% (inactive),13

Compound,inhibition of ligand binding (at 10 µM),"inhibition of ligand binding (binding inhibition, at 0.1 µM) [%]"
Cc1csc2nc(CCNS(=O)(=O)c3ccc4c(c3)OCCO4)cn12,38% (active),77
O=C(CSc1nc2c(cnn2-c2ccccc2)c(=O)[nH]1)c1ccc(Cl)cc1,18% (inactive),1
COC(=O)c1ccc(CC(=O)c2c(C)cc(O)cc2O)o1,34% (inactive),43
Oc1ccccc1-c1nnc(SCCN2CCOCC2)n1Cc1ccccc1,32% (inactive),44
O=C(COC(=O)CC1CCCC1)Nc1cc2c(cc1Cl)C(=O)c1ccccc1C2=O,37% (inactive),24
Cc1cc(C(=O)O)ccc1-n1c(C)ccc1C,43% (inactive),58
Cc1ccc2occ(C3NC(C(=O)O)CS3)c(=O)c2c1 (centres undefined),39% (inactive),27
COc1cc(C2CC(=O)c3c(ccc4ccccc34)N2)ccc1O (centres undefined),0% (inactive),12
Cc1ccccc1OCC1Cc2c(nc(N)c(C#N)c2N)O1 (centres undefined),31% (inactive),13
CC(C)(C)OC(=O)N1CCN(c2ccc(NC(=O)Cn3nnc(-c4ccccc4)n3)cc2)CC1,37% (inactive),24
c1ccc(-c2nnc3sc(Cc4cccs4)nn23)cc1,28% (inactive),13
Cc1cc2n(c1)CCn1c(C)ccc1-2,26% (inactive),53
CCOc1cccc2cc(-c3cn4cc(C)ccc4n3)c(=O)oc12,52% (inactive),29
COc1ccc2c(c1)c(=O)oc1cc(OCC(=O)NC3CCCCC3)ccc12,60% (inactive),60
Cc1cc(O)ccc1C1(c2ccc(O)cc2C)OC(=O)c2ccccc21,28% (inactive),64
CCc1ccc(NC(=O)c2noc3c2CCC3)cc1,2% (inactive),9
O=C(CSc1nc(C2CCCCC2)n(-c2ccccc2)n1)NCC(F)(F)F,41% (inactive),46
CC1=C(SCCC#N)S/C(=C2\SC(C)=C(SCCC#N)S2)S1,59% (inactive),11
CC1CCCN(c2nc3c(c(=O)[nH]c(=O)n3C)n2Cc2ccccc2Cl)C1 (centres undefined),33% (inactive),58
CC(C)c1ccc2c(c1)[C@H]1OCC[C@H]1[C@@H](c1cccs1)N2,0% (inactive),20
CCc1ccc2nc(NC(=O)c3ccc4c(=O)[nH]c(CN5CCOCC5)nc4c3)sc2c1,32% (inactive),9
